Measured values taken from the supplement of paper PMC8975748.
Counter-ions that a name gives are not always drawn.

Test system: Saccharomyces cerevisiae BY4741 SeMeCo community
Assay: z-score of subpopulation abundance vs DMSO median, subpopulation auxotrophic for HM; higher = larger share of this subpopulation than in DMSO controls
Conditions: 10 µM; 24 h; SM minimal medium; subpopulation (auxotrophy): HM
Experimental: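 Fluorescent four-plasmid SeMeCo (self-establishing metabolically cooperating S. cerevisiae BY4741 community; plasmids pH-mRuby2, pL-mWasabi, pU-eCFP, pM-TagRFP657) was grown 24 h in minimal SM medium with each Selleck FDA-approved drug at 10 µM in 384-well plates. Cells were fixed and imaged by high-content confocal microscopy. For each auxotrophic subpopulation (and the prototroph), a z-score gives the deviation from the DMSO vehicle-control population median.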

| Structure (SMILES) | z-score of subpopulation abundance |
| --- | --- |
| CCN(C)C(=O)Oc1cccc([C@H](C)N(C)C)c1 [Rivastigmine] | -0.34 |
| CN[C@@H]1[C@@H](O)[C@@H](O[C@@H]2[C@@H](O)[C@H](O[C@H]3O[C@H](CN)CC[C@H]3N)[C@@H](N)C[C@H]2N)OC[C@]1(C)O.CN[C@@H]1[C@@H](O)[C@@H](O[C@@H]2[C@@H](O)[C@H](O[C@H]3O[C@H]([C@@H](C)N)CC[C@H]3N)[C@@H](N)C[C@H]2N)OC[C@]1(C)O.CN[C@@H]1[C@@H](O)[C@@H](O[C@@H]2[C@@H](O)[C@H](O[C@H]3O[C@H]([C@@H](C)NC)CC[C@H]3N)[C@@H](N)C[C@H]2N)OC[C@]1(C)O [Gentamicin Sulfate] | -0.24 |
| CCOC(=O)Nc1ccc(NCc2ccc(F)cc2)cc1N [Retigabine] | 0.58 |
| CC(=O)O[C@H]1C[C@@H]2CC[C@@H]3[C@H](CC[C@@]4(C)[C@H]3C[C@H]([N+]3(C)CCCCC3)[C@@H]4OC(C)=O)[C@@]2(C)C[C@@H]1[N+]1(C)CCCCC1 [Pancuronium dibromide] | -1.06 |
| CCCCCCCCCCCCCCCC[n+]1ccccc1 [Cetylpyridinium Chloride] | 12.4 |
| CC[C@H]1CN2CC[C@]3(C(=O)Nc4ccccc43)[C@@H]2C[C@@H]1/C(=C\OC)C(=O)OC [Rhynchophylline] | -0.29 |
| CN[C@@H]1[C@@H](O)[C@@H](O[C@@H]2[C@@H](O)[C@H](O[C@H]3O[C@H]([C@@H](C)O)[C@@H](O)[C@H](O)[C@H]3N)[C@@H](N)C[C@H]2N)OC[C@]1(C)O [Geneticin (G418 Sulfate)] | -0.26 |
| C[C@@H]1O[C@@H](O[C@H]2C[C@@H](O)[C@]3(CO)[C@H]4[C@H](O)C[C@]5(C)[C@@H](C6=CC(=O)OC6)CC[C@]5(O)[C@@H]4CC[C@]3(O)C2)[C@H](O)[C@H](O)[C@H]1O [Ouabain] | -0.63 |
| C[CH2][Hg][S]c1ccccc1C(=O)[O-].[Na+] [Thimerosal] | 22.6 |
| C=CCN1C[C@H](C(=O)N(CCCN(C)C)C(=O)NCC)C[C@@H]2c3cccc4[nH]cc(c34)C[C@H]21 [Cabergoline] | -0.83 |
| CN1[C@@H]2C[C@@H](OC(=O)[C@H](CO)c3ccccc3)C[C@H]1[C@@H]1O[C@@H]12 [Scopolamine HBr trihydrate] | -1.19 |
| C=CC[C@]1(O)CC[C@H]2[C@@H]3CCC4=CC(=O)CCC4=C3C=C[C@@]21C [Altrenogest] | -0.25 |
| Oc1cccc2cccnc12 [8-Hydroxyquinoline] | 2.14 |
| N[C@@H]1C[C@H]1c1ccccc1 [Tranylcypromine (2-PCPA) HCl] | -0.71 |
| CC[C@@H](C(N)=O)N1CCCC1=O [Levetiracetam] | -0.1 |
| O=C(O[C@H]1C[N+]2(CCCOc3ccccc3)CCC1CC2)C(O)(c1cccs1)c1cccs1 [Aclidinium Bromide] | -0.01 |
| Nc1nc(N)nc(NC2CC2)n1 [Cyromazine] | 0.9 |
| CC(=O)OCC1=C(C(=O)O)N2C(=O)C(N)C2SC1 (stereo not given) [7-Aminocephalosporanic acid] | -0.48 |
| CC[C@H]1[C@@H]2C[C@H]3[C@@H]4N(C)c5ccccc5[C@]45C[C@@H]([C@@H]2[C@H]5O)N3[C@@H]1O [Ajmaline] | -0.37 |
| CC(NC(C)(C)C)C(=O)c1cccc(Cl)c1 (stereo not given) [Amfebutamone (Bupropion) HCl] | -0.38 |

| Structure (SMILES) | z-score of subpopulation abundance |
| --- | --- |
| C[N+]1(C)[C@@H]2C[C@@H](OC(=O)[C@H](CO)c3ccccc3)C[C@H]1[C@@H]1O[C@@H]12 [Methscopolamine] | 0.16 |
| C[C@@H]1CC[C@H]2[C@@H](C)C(=O)O[C@@H]3O[C@@]4(C)CC[C@@H]1[C@]32OO4 [Artemisinin] | -2.41 |
| CNC1CC(N)C(O)C(OC2OC(CO)C(O)C3OC4(OC(C(N)CO)C(O)C(O)C4O)OC23)C1O (stereo not given) [Hygromycin B] | -1.16 |
| Oc1cc(Cl)ccc1Oc1ccc(Cl)cc1Cl [Triclosan] | -1.82 |
| C#C[C@]1(O)C=C[C@H]2[C@@H]3CCC4=CC(=O)CC[C@@H]4[C@H]3CC[C@@]21CC [Gestodene] | 0.34 |
| Cc1cc(C(C#N)c2ccc(Cl)cc2)c(Cl)cc1NC(=O)c1cc(I)cc(I)c1O (stereo not given) [Closantel] | -0.13 |
| O=c1[nH]c2ccccc2n1CCCN1CCC(n2c(=O)[nH]c3cc(Cl)ccc32)CC1 [Domperidone] | 0.27 |
| O=C(O[C@H]1C[C@H]2CC[C@@H](C1)[N+]21CCCC1)C(O)(c1ccccc1)c1ccccc1 [Trospium chloride] | 0.4 |
| NCCc1c[nH]c2ccc(O)cc12 [Serotonin HCl] | 0.16 |
| COc1ccc2[nH]cc(CCN)c2c1 [5-Methoxytryptamine] | -0.25 |
| N#Cc1nn(-c2c(Cl)cc(C(F)(F)F)cc2Cl)c(N)c1[S+]([O-])C(F)(F)F (stereo not given) [Fipronil] | -0.23 |
| NCC(O)c1ccc(O)cc1 (racemic) [(+,-)-Octopamine HCl] | -0.78 |
| Cn1cc(C2=C(c3cn(C4CCN(Cc5ccccn5)CC4)c4ccccc34)C(=O)NC2=O)c2ccccc21 | -1.56 |
| C[N+]12CCC(CC1)C(OC(=O)C(O)(c1ccccc1)c1ccccc1)C2 (stereo not given) [Clidinium Bromide] | -0.38 |
| O=[N+]([O-])C(Br)(CO)CO [Bronopol] | -0.03 |
| CN(C)[C@@H]1C(=O)C(C(N)=O)=C(O)[C@@]2(O)C(=O)C3=C(O)c4c(O)cccc4[C@@](C)(O)[C@H]3[C@H](O)[C@@H]12 [Oxytetracycline Dihydrate] | -0.75 |
| Nc1ccncc1 [4-Aminopyridine] | 0.26 |
| COc1ccc(C(CN(C)C)C2(O)CCCCC2)cc1 (stereo not given) [Venlafaxine] | -0.77 |
| COc1ccc2c(c1)[C@]13CCCC[C@@H]1[C@H](C2)N(C)CC3 [Dextromethorphan hydrobromide hydrate] | 0.71 |
| CCN1CC2(OC(=O)c3ccccc3NC(C)=O)CCC(OC)C34C1C(CC23)C1(O)CC(OC)C2CC4C1(O)C2OC (stereo not given) [Lappaconitine] | -0.28 |
